Assay results: PMC7862700, “An all-to-all approach to the identification of sequence-specific readers for epigenetic DNA modifications on cytosine”

Tests used:
Assay in all cases: DAPPL (digital affinity profiling via proximity ligation, sequencing); 10 mM Tris-HCl pH 7.5, 50 mM NaCl, 1 mM DTT, 4% glycerol, room temperature, 30 min; GST-TFs on glutathione beads, 16-mer random dsDNA library, 0.1% formaldehyde crosslink after washing; high values mean tight binding
[1] = biological target: T1, FLI1 (Homo sapiens, UniProt Q01543 1-452); details: protein: recombinant; tags: N-terminal GST; dsDNA, one strand shown
T1 sequence: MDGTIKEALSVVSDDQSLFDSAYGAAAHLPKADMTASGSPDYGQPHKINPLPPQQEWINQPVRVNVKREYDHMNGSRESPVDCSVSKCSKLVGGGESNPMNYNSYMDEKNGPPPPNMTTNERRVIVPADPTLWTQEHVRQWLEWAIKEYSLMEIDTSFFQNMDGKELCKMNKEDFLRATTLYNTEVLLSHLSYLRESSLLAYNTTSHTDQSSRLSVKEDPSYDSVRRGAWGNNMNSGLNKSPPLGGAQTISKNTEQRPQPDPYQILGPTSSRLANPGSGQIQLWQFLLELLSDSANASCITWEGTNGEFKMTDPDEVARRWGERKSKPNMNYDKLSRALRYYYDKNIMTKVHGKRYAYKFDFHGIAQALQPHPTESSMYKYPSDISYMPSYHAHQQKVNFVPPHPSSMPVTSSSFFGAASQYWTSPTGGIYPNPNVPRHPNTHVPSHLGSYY
Procedure, shortened: (§1)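 Each value of binding signal is a hexamer's read frequency for a factor divided by the same hexamer's frequency in the tag-only sample. Barcoded, bead-captured GST fusions of human transcription factors made in yeast were pooled with that sample and incubated with 200 nmole of a random double-stranded 16-mer DNA library in Tris/NaCl/DTT/glycerol buffer at room temperature for 30 min. Washing, 0.1% formaldehyde crosslinking, proximity ligation, PCR and Illumina NextSeq500 sequencing followed.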

[2] = biological target: T2, ELK1 (Homo sapiens, UniProt P19419 1-428); details: protein: recombinant; tags: N-terminal GST; dsDNA, one strand shown
T2 sequence: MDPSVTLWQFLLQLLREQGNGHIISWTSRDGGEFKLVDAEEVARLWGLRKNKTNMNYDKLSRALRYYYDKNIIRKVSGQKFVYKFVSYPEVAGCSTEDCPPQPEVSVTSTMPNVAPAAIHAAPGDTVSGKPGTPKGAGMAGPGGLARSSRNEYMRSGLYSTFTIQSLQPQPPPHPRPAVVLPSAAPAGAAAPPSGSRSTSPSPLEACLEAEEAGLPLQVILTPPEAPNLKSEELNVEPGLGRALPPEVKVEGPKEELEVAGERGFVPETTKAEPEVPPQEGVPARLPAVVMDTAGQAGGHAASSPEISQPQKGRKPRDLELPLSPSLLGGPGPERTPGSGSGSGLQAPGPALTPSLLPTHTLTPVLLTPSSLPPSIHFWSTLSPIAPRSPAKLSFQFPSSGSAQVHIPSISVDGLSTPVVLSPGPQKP
Procedure, shortened: as §1

[3] = biological target: T3, GABPA (Homo sapiens, UniProt Q06546 1-454); details: protein: recombinant; tags: N-terminal GST; dsDNA, one strand shown
T3 sequence: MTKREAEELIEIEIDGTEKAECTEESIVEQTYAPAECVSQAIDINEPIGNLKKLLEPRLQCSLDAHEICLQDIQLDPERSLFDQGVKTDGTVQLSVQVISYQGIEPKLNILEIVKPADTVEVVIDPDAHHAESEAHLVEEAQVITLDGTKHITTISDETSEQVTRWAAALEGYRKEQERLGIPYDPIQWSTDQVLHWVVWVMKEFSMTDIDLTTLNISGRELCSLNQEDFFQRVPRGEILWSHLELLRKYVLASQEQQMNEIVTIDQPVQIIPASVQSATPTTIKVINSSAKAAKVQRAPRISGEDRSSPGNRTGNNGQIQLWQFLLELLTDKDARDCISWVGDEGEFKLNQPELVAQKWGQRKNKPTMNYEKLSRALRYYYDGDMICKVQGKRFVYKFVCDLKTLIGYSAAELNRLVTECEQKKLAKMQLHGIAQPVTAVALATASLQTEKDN
Procedure, shortened: as §1

[4] = biological target: T4, ERG (Homo sapiens, UniProt P11308 1-479); details: protein: recombinant; tags: N-terminal GST; dsDNA, one strand shown
T4 sequence: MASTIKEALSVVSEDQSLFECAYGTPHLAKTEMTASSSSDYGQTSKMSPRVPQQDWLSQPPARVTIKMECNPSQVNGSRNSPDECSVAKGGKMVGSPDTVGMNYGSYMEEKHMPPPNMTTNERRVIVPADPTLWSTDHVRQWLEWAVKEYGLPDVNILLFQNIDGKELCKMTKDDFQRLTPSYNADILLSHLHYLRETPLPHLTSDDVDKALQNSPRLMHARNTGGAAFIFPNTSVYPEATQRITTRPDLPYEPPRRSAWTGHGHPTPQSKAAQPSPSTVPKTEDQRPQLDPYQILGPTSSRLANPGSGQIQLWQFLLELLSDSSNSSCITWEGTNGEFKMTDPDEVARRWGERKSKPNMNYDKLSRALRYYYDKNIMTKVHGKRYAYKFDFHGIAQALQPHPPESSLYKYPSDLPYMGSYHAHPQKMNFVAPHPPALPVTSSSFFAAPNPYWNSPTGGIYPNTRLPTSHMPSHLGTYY
Procedure, shortened: as §1

[5] = biological target: ELF1 (Homo sapiens, UniProt P32519 1-619); details: protein: recombinant; tags: N-terminal GST; dsDNA, one strand shown
Chain of ELF1 (P32519 whole entry): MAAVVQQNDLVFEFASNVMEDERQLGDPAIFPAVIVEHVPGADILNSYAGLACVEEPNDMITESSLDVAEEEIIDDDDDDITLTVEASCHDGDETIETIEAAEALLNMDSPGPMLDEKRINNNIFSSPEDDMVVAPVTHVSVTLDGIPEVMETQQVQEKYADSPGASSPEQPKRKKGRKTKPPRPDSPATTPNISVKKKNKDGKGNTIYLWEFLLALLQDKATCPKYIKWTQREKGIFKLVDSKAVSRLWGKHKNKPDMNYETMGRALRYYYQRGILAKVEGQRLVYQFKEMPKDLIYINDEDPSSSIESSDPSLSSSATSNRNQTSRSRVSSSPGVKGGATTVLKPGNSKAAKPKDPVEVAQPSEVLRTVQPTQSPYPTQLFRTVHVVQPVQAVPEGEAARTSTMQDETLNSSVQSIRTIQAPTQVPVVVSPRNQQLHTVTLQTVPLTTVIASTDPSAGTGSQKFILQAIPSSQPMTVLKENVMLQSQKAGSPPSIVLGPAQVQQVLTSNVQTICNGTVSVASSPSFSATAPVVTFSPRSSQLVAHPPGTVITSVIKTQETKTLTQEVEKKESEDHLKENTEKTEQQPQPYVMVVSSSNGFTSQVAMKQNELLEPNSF
Procedure, shortened: as §1

[6] = biological target: T5, EHF (Homo sapiens, UniProt Q9NZC4 1-300); details: protein: recombinant; tags: N-terminal GST; dsDNA, one strand shown
T5 sequence: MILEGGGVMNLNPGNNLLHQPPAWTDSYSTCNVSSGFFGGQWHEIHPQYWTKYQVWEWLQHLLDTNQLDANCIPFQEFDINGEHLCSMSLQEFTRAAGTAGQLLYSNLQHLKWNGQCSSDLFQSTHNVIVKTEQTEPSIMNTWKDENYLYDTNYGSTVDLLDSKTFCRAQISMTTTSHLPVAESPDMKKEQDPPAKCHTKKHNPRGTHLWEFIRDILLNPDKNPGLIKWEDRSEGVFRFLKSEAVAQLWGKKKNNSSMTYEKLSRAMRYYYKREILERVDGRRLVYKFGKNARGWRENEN
Procedure, shortened: as §1

[7] = biological target: SPI1 (Homo sapiens, UniProt P17947 1-270); details: protein: recombinant; tags: N-terminal GST; dsDNA, one strand shown
Procedure, shortened: as §1

[8] = biological target: SPIB (Homo sapiens, UniProt Q01892 1-262); details: protein: recombinant; tags: N-terminal GST; dsDNA, one strand shown
Chain of SPIB (Q01892 whole entry): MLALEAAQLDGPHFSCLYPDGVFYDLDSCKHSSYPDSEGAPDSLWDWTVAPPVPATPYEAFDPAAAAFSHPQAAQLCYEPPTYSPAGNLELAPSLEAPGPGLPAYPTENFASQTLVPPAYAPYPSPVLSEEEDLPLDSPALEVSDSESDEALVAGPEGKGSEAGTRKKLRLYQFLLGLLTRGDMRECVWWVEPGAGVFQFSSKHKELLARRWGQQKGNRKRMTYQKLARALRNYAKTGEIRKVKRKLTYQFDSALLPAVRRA
Procedure, shortened: as §1

[9] = biological target: T6, ELK3 (Homo sapiens, UniProt P41970 1-407); details: protein: recombinant; tags: N-terminal GST; dsDNA, one strand shown
T6 sequence: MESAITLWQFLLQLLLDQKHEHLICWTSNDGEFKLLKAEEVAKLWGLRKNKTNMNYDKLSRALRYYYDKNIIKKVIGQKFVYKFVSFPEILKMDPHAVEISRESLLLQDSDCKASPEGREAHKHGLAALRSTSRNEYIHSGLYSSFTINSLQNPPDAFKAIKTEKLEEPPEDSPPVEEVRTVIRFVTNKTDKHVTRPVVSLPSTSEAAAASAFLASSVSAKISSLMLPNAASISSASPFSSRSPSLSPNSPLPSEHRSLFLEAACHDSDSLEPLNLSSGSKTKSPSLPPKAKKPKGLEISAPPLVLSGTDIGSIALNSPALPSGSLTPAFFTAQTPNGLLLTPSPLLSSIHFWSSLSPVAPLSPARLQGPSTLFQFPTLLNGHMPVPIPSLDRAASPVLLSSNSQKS
Procedure, shortened: as §1

[10] = biological target: T7, FEV (Homo sapiens, UniProt Q99581 1-238); details: protein: recombinant; tags: N-terminal GST; dsDNA, one strand shown
T7 sequence: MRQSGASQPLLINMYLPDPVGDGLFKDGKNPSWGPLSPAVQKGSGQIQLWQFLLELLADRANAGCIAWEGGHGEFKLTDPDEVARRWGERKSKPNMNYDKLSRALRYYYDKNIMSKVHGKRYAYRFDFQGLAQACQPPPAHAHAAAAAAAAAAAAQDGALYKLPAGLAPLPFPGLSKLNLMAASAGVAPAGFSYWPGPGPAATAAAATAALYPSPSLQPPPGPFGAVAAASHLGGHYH
Procedure, shortened: as §1

[11] = biological target: ETV5 (Homo sapiens, UniProt P41161 1-510); details: protein: recombinant; tags: N-terminal GST; dsDNA, one strand shown
Chain of ETV5 (P41161 whole entry): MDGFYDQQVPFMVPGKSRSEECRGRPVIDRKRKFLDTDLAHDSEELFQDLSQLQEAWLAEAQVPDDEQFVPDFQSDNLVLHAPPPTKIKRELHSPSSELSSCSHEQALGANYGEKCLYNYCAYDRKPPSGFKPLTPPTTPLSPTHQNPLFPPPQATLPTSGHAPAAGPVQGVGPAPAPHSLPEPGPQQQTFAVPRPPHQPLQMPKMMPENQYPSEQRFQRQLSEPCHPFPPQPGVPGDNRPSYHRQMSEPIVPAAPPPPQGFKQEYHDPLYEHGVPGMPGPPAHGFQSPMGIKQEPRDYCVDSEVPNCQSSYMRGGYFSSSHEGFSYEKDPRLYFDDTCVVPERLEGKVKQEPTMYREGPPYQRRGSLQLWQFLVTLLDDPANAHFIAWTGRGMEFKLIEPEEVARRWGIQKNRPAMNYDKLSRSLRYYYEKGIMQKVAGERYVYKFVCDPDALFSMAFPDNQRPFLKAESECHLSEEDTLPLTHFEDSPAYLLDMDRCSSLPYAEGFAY
Procedure, shortened: as §1

[12] = biological target: HSF1 (Homo sapiens, UniProt Q00613 1-529); details: protein: recombinant; tags: N-terminal GST; chain copies: 3; dsDNA, one strand shown
Chain of HSF1 (Q00613 whole entry): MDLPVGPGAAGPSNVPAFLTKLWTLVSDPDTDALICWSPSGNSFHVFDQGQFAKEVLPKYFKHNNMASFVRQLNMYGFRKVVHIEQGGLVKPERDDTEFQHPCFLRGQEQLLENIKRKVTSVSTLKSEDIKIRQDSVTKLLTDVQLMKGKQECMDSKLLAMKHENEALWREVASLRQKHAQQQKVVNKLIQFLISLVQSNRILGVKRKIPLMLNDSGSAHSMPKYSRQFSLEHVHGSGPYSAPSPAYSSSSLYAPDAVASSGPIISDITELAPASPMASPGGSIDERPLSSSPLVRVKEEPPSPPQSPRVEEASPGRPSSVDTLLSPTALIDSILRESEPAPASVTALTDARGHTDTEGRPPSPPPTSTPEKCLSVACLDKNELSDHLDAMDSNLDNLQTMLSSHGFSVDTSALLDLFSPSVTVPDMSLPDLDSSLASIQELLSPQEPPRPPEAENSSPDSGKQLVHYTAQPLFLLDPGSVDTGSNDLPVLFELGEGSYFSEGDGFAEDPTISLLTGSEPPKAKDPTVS
Procedure, shortened: as §1

[13] = biological target: T8, SPIC (Homo sapiens, UniProt Q8N5J4 1-248); details: protein: recombinant; tags: N-terminal GST; dsDNA, one strand shown
T8 sequence: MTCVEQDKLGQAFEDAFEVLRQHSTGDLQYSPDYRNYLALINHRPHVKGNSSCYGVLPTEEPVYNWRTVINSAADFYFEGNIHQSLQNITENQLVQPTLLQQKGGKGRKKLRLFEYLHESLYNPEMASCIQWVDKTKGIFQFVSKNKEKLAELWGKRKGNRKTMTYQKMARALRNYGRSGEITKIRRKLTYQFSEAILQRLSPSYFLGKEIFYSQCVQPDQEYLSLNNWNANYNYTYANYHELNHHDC
Procedure, shortened: as §1

[14] = biological target: ELF4 (Homo sapiens, UniProt Q99607 1-663); details: protein: recombinant; tags: N-terminal GST; dsDNA, one strand shown
Chain of ELF4 (Q99607 whole entry): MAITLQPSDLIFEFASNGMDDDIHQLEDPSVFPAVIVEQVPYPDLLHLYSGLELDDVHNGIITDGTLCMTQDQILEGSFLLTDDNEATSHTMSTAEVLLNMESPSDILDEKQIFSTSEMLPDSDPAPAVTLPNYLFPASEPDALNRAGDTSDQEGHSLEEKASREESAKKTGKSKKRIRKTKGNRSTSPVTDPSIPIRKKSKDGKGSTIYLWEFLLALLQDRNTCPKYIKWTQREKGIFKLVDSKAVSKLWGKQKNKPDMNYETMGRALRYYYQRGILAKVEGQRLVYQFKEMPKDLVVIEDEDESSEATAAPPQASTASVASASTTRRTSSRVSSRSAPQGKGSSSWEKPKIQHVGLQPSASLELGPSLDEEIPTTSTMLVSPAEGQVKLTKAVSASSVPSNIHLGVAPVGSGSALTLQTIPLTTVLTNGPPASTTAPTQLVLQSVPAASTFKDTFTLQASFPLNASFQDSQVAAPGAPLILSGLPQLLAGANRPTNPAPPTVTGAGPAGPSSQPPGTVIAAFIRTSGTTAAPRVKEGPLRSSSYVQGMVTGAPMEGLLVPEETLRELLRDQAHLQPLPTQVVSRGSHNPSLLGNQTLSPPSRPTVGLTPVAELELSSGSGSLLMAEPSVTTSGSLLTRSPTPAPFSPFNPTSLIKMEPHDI
Procedure, shortened: as §1

[15] = biological target: T9, ELK4 (Homo sapiens, UniProt P28324-2 1-405); details: protein: recombinant; tags: N-terminal GST; dsDNA, one strand shown
T9 sequence: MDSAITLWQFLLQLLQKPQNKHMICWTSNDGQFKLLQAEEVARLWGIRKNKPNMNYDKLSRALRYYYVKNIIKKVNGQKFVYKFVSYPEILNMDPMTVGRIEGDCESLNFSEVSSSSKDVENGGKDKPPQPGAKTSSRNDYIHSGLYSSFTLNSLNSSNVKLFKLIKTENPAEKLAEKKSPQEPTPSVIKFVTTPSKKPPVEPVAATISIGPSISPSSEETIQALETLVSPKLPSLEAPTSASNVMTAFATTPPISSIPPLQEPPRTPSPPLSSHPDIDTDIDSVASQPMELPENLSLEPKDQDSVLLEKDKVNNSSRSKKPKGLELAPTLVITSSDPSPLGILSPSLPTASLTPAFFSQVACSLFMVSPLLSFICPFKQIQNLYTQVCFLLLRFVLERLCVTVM
Procedure, shortened: as §1

[16] = biological target: T10, ETV2 (Homo sapiens, UniProt O00321 1-342); details: protein: recombinant; tags: N-terminal GST; dsDNA, one strand shown
T10 sequence: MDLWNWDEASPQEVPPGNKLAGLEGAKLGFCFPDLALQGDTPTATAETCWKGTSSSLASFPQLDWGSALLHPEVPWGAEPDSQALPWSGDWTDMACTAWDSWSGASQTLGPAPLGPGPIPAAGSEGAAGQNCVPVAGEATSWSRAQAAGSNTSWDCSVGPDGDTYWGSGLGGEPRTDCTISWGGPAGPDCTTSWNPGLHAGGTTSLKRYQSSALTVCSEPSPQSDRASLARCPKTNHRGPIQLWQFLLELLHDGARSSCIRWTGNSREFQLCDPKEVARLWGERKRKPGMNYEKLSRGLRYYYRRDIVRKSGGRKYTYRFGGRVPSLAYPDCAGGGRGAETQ
Procedure, shortened: as §1

[17] = biological target: T11, ELF3 (Homo sapiens, UniProt P78545 1-371); details: protein: recombinant; tags: N-terminal GST; dsDNA, one strand shown
T11 sequence: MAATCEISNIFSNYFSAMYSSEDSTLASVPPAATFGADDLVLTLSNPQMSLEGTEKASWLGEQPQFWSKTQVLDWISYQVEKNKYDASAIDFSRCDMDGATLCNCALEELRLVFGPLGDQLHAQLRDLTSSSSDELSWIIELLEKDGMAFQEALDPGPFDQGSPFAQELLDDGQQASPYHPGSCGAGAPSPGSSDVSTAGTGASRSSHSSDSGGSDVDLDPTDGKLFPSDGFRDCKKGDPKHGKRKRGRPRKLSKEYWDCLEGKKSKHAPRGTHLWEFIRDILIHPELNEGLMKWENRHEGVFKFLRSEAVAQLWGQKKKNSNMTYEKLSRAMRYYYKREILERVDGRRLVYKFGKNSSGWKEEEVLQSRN
Procedure, shortened: as §1

[18] = biological target: CRX (Homo sapiens, UniProt O43186 1-299); details: protein: recombinant; tags: N-terminal GST; dsDNA, one strand shown
Chain of CRX (O43186 whole entry): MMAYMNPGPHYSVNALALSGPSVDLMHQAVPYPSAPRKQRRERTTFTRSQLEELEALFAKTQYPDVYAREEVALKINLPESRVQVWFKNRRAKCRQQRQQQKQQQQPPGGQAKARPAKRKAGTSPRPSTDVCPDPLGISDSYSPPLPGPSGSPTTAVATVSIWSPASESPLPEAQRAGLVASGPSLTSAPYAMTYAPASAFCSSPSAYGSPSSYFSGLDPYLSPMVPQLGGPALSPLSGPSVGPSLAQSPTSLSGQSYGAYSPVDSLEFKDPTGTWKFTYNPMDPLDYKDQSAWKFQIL
Procedure, shortened: as §1

[19] = biological target: ETV1 (Homo sapiens, UniProt P50549 1-477); details: protein: recombinant; tags: N-terminal GST; dsDNA, one strand shown
Chain of ETV1 (P50549 whole entry): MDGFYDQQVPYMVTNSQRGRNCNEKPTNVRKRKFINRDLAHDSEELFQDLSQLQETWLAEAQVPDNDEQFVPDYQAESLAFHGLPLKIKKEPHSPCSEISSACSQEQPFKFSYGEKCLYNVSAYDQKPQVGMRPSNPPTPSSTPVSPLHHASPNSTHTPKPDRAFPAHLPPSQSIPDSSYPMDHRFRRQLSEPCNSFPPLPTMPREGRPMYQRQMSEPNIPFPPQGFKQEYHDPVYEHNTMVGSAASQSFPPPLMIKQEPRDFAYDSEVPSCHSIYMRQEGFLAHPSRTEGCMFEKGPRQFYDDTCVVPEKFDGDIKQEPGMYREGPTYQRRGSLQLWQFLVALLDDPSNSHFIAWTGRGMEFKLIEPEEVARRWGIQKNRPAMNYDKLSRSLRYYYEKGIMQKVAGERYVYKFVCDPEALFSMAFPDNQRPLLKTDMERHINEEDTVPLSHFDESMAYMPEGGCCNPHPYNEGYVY
Procedure, shortened: as §1

TATACG
binding signal [1]: 1.32 fold enrichment (6-mer frequency, TF over GST control)
binding signal [2]: 1.31 fold enrichment (6-mer frequency, TF over GST control)
binding signal [3]: 1.3 fold enrichment (6-mer frequency, TF over GST control)
binding signal [4]: 1.24 fold enrichment (6-mer frequency, TF over GST control)
binding signal [5]: 1.31 fold enrichment (6-mer frequency, TF over GST control)
binding signal [6]: 1.2 fold enrichment (6-mer frequency, TF over GST control)
binding signal [7]: 1.2 fold enrichment (6-mer frequency, TF over GST control)
binding signal [8]: 1.35 fold enrichment (6-mer frequency, TF over GST control)
binding signal [9]: 1.22 fold enrichment (6-mer frequency, TF over GST control)
binding signal [10]: 1.18 fold enrichment (6-mer frequency, TF over GST control)
binding signal [11]: 1.25 fold enrichment (6-mer frequency, TF over GST control)
binding signal [12]: 1.27 fold enrichment (6-mer frequency, TF over GST control)
binding signal [13]: 1.1 fold enrichment (6-mer frequency, TF over GST control)
binding signal [14]: 1.31 fold enrichment (6-mer frequency, TF over GST control)
binding signal [15]: 1.14 fold enrichment (6-mer frequency, TF over GST control)
binding signal [16]: 1.15 fold enrichment (6-mer frequency, TF over GST control)
binding signal [17]: 1.26 fold enrichment (6-mer frequency, TF over GST control)
binding signal [18]: 1.39 fold enrichment (6-mer frequency, TF over GST control)
binding signal [19]: 1.32 fold enrichment (6-mer frequency, TF over GST control)
